The assay deals with Caspase-9 (Homo sapiens) (UniProt P55211). In words: caspase-9 enzyme inhibition, dose response, selectivity assay for caspase-6 inhibitor project, biochemical, fluorescence, plate reader, cherry-picked samples (AID 743293).

In PubChem BioAssay AID743293 (Broad Institute, 2014) one finds outcome data, which are given here for one molecule.

Results with a measured potency or affinity are listed apart. Active and inactive are the calls of the source.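 The calls were made as follows: active = compounds lowering fluorescence with a fitted half-maximal concentration at or below a set limit tied to top dose; inconclusive = flat curve with 30 to 70% inhibition, or poor fit; inactive = the rest.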

Chain of Caspase-9 (Homo sapiens) (P55211 whole entry, looked up): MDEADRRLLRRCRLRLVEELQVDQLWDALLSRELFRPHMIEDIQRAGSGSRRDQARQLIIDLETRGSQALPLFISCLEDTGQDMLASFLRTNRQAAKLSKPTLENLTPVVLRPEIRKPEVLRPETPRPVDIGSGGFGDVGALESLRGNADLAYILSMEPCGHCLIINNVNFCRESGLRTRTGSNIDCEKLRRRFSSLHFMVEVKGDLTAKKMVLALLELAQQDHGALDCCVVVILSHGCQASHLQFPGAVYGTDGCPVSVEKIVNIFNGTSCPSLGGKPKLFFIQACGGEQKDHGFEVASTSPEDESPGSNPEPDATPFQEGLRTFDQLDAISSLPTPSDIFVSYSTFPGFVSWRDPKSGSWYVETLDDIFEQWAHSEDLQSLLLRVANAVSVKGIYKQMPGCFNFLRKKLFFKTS

As to `CC(Cc1ccc(O)cc1)NCC(O)c1ccc(O)c(O)c1` (stereo unspecified), the molecule was called inactive.
